From PubChem BioAssay (NCI) come the findings set out here.

Among the test systems are HCT-15 colon; HT29 colon; SNB-75 CNS; SNB-19 CNS; U251 CNS; PC-3 prostate; SK-MEL-5 melanoma; UACC-62 melanoma; LOX IMVI melanoma; SK-MEL-28 melanoma; SK-MEL-2 melanoma; EKVX NSCLC; SN12C renal; UO-31 renal; TK-10 renal; ACHN renal; CAKI-1 renal; A498 renal; CCRF-CEM leukemia; MOLT-4 leukemia.
Assay in all cases: NCI-60 one-dose screen, 48 h (100 = growth as untreated, 0 = no growth, -100 = all killed)
Common to all, as to settings: 10 µM unless noted

The panel holds about 83,000 compounds, 20% with a hit somewhere; the sample as a whole holds those more often.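 For each line, cells grew in 96-well plates with the test compound present at a single concentration for 48 hours.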 Unmarked numbers belong to inactive results. The source made the active and inactive calls. The calls were made as follows: active = growth percent below 10; inactive = the rest.

Turning to `CCN(CC)CCCNc1cc(OC)c(OC)c2cccnc12`, the growth is 72% in the test on HCT-15 colon; 83.7% with HT29 colon; 102% with SNB-75 CNS; 63.5% in the test with SNB-19 CNS; 52.6% in the test on U251 CNS; 54.8% in the test on PC-3 prostate. Besides, the growth in the test with SK-MEL-5 melanoma is 62.4%; in the test on UACC-62 melanoma, 60.6%; in the test on LOX IMVI melanoma, 34.2%; with SK-MEL-28 melanoma, 93.8%; in the test on SK-MEL-2 melanoma, 88.1%; in the test with EKVX NSCLC, 100%. The growth is 57.3% with SN12C renal; 46.6% with UO-31 renal; 98.9% with TK-10 renal; 42.3% with ACHN renal; 52.5% in the test on CAKI-1 renal; 81.8% in the test with A498 renal. For the same compound, the growth is 74.6% in the test on CCRF-CEM leukemia and 52.8% in the test on MOLT-4 leukemia.
`COc1ccc(-c2cc(-c3cccnc3)nc3sc4c(N)c(C(C)=O)c(-c5ccccc5)nc4c23)cc1OC`: the growth in the test with HCT-15 colon was 73.6%; in the test on HT29 colon, 52.5%; with SNB-75 CNS it was 63.5%; in the test with SNB-19 CNS, 86%; in the test with U251 CNS, 55.6%; in the test with PC-3 prostate it was 54.9%. Moreover, the growth was 39.4% in the test with SK-MEL-5 melanoma; 75.5% in the test on UACC-62 melanoma; 75.5% in the test on LOX IMVI melanoma; 70% in the test on SK-MEL-28 melanoma; 89.1% with SK-MEL-2 melanoma; 87.4% in the test on EKVX NSCLC. Besides, the growth is 80.3% in the test on SN12C renal; 51.8% in the test on UO-31 renal; 77.6% with TK-10 renal; 81.1% with ACHN renal; 61.8% with CAKI-1 renal; 71.7% with A498 renal. The growth in the test on CCRF-CEM leukemia was 70.5%; with MOLT-4 leukemia, 72.5%.
`COC(=O)/C=C1/SC(=NCc2ccccc2)N(CCc2c[nH]c3ccccc23)C1=O`: the growth with HCT-15 colon was 58.5%; in the test on HT29 colon it was 68.1%; in the test with SNB-75 CNS, 104%; in the test on SNB-19 CNS, 87.2%; in the test on U251 CNS, 78.5%; in the test with PC-3 prostate, 72.9%. For the same compound, the growth with SK-MEL-5 melanoma was 87.6%; in the test on UACC-62 melanoma it was 71.7%; with LOX IMVI melanoma, 70.6%; with SK-MEL-28 melanoma, 86.5%; in the test on SK-MEL-2 melanoma, 85.8%; in the test with EKVX NSCLC, 88.1%. Moreover, the growth in the test on SN12C renal was 85.4%; in the test with UO-31 renal, 73%; in the test with TK-10 renal, 129%; in the test on ACHN renal, 99.5%; in the test with CAKI-1 renal, 102%; in the test on A498 renal it was 88.1%. Further, the figures for the growth with CCRF-CEM leukemia and in the test with MOLT-4 leukemia were 30.3% and 3.29% (active), respectively.
As for `COCCn1cc(-c2csc(-c3c[nH]c4ccc(F)cc34)n2)c2cccnc21`, the growth was 14.7% in the test on HCT-15 colon; 11.8% in the test with HT29 colon; 39.7% with SNB-75 CNS; 58.1% with SNB-19 CNS; 32.5% with U251 CNS; 22.5% with PC-3 prostate. In addition, the growth with SK-MEL-5 melanoma was 1.53% (active); in the test with UACC-62 melanoma, 42.5%; with LOX IMVI melanoma, 21.8%; in the test with SK-MEL-28 melanoma it was 46.6%; in the test with SK-MEL-2 melanoma it was 25.3%; in the test with EKVX NSCLC it was 38%. The growth with SN12C renal is 66.7%; with UO-31 renal, 38.4%; with TK-10 renal, 33.1%; in the test on ACHN renal it was 41.9%; in the test on CAKI-1 renal, 45.3%; with A498 renal, 9.07% (active). For the same compound, the growth in the test on CCRF-CEM leukemia is 20.1%; with MOLT-4 leukemia it was 14.2%.
`CC/C(=C(\c1ccc(Cl)cc1)c1ccc(OCCN2CCCCC2)cc1)c1ccc(O)cc1`: the growth in the test on HCT-15 colon is 2.22% (active); in the test on HT29 colon, -37.2% (active); with SNB-75 CNS it was 40.5%; in the test with SNB-19 CNS, 61.1%; with U251 CNS, 0.575% (active); with PC-3 prostate, 30.4%. The growth in the test with SK-MEL-5 melanoma is 2.53% (active); with UACC-62 melanoma, 71%; with LOX IMVI melanoma it was -91.5% (active); in the test on SK-MEL-28 melanoma it was -63.4% (active); in the test with SK-MEL-2 melanoma, 57.2%; with EKVX NSCLC it was 68%. Further, the growth in the test on SN12C renal was 62.5%; in the test with UO-31 renal, 38.4%; in the test with TK-10 renal, 68.5%; with ACHN renal, 60.4%; in the test with CAKI-1 renal, 62.3%; in the test with A498 renal it was 87.2%. Besides, the growth with CCRF-CEM leukemia is 23.1%; in the test with MOLT-4 leukemia it was -5.41% (active).
For `O=C1/C(=C/c2c[nH]c(=O)[nH]c2=O)SC(=S)N1Cc1ccccc1`, the growth in the test with HCT-15 colon is 104%; with HT29 colon, 101%; in the test on SNB-75 CNS it was 80.1%; in the test on SNB-19 CNS, 95.2%; in the test with U251 CNS it was 97.7%; in the test with PC-3 prostate, 98.9%. Also, the growth in the test with SK-MEL-5 melanoma was 100%; with UACC-62 melanoma, 91.5%; in the test with LOX IMVI melanoma, 99.8%; with SK-MEL-28 melanoma it was 103%; with SK-MEL-2 melanoma, 103%; with EKVX NSCLC, 74.6%. The growth is 95.5% in the test with SN12C renal; 75.8% with UO-31 renal; 102% in the test on TK-10 renal; 102% in the test with ACHN renal; 93.6% in the test with CAKI-1 renal; 99.9% in the test with A498 renal. Also, the growth with CCRF-CEM leukemia was 104%; in the test on MOLT-4 leukemia it was 103%.
As to `COc1ccc(C(c2cc(OC)c(OC)c(OC)c2)N2CCCCC2)cc1` (stereo not given), the growth is 20.6% in the test on HCT-15 colon; 7.93% (active) with HT29 colon; 26.6% with SNB-75 CNS; 30.4% with SNB-19 CNS; 26.1% in the test with U251 CNS; 25.1% with PC-3 prostate. Further, the growth in the test with SK-MEL-5 melanoma is 29.5%; with UACC-62 melanoma it was 18.2%; with LOX IMVI melanoma, 36.3%; in the test with SK-MEL-28 melanoma it was 47.2%; with SK-MEL-2 melanoma, 22%; with EKVX NSCLC, 59.1%. Besides, the growth was 54.3% with SN12C renal; 48.8% with UO-31 renal; 57.6% with TK-10 renal; 50.9% with ACHN renal; 29.2% in the test on CAKI-1 renal; 7.32% (active) in the test with A498 renal. Moreover, the growth with CCRF-CEM leukemia is 29.9%; with MOLT-4 leukemia, 31.5%.
